High-throughput results from PubChem BioAssay.
Compounds with a hit are over-represented: about 4.6% of the library has one in this group of screens.
D1 ag = agonists of human D1 dopamine receptor; P21728; HEK293 T-REx D1 cells, calcium flux, agonist mode; activation, % at 2 µM; 360,000 compounds, 1% hits; AID 504660; note: 0% is about no effect
Target sequence (P21728 whole entry, looked up): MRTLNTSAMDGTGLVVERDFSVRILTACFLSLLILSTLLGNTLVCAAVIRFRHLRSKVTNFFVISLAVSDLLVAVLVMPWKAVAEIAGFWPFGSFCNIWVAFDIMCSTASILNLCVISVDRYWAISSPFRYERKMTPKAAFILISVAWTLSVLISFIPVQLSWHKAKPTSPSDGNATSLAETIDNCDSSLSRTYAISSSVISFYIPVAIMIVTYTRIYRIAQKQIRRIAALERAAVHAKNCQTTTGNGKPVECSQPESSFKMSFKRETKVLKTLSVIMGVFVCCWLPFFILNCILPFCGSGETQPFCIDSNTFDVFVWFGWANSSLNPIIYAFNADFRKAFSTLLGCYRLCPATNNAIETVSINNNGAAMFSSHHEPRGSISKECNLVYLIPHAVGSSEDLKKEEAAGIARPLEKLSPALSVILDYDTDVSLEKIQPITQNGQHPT
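Tetracycline-induced HEK293 TREx D1 cells, force-coupled to calcium signalling, were dye-loaded with a no-wash calcium kit. Compound was pin-added after a 10 s baseline. Fluorescence was read kinetically at 1 cycle/s for 180 s, with calcium rises flagged as agonism.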
D1 PAM = human D1 dopamine receptor positive modulation | HEK293 TREx D1 cells, calcium flux, dopamine EC20 potentiation | potentiation, % at 10 µM | 360,000 compounds, 0.036% hits; in the data active = potentiation above about 30%; note: 0% is about no effect
TRHR ag = TRH receptor (human) agonism; P34981; TRHR cells, calcium flux fluo-8, FDSS agonist mode; activation, % at 2 µM; 360,000 compounds, 0.18% hits; AID 493084; note: 0% is about no effect
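Agonist-mode FDSS calcium read (Ex 480/Em 530, 1 s cycles) in 1536-well TRHR cells with fluo-8 dye, after 10-cycle baseline and 23 nL compound addition; TRH at EC20 (10 nM final) added afterwards for the enhancer phase.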
D1 antagonist = blocks dopamine activation of the human D1 receptor; P21728; HEK293 TREx D1 cells, calcium flux, dopamine EC80; hits give low values; activity change, negative = inhibition, % at 10 µM; 360,000 compounds, 3.2% hits; AID 504652; in the data active = activity change below about -30%; note: % is set by controls: 0 for no effect and ±100 for the full control effect
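Tetracycline-induced HEK293 Trex D1 cells, force-coupled to calcium, dye-loaded; compounds added and read 180 s, then EC80 dopamine added and calcium flux tracked kinetically another 180 s.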
TRHR PAM = allosteric enhancers of human TRH receptor; 360,000 compounds, 0.66% hits; TRHR cells, fluo-8 calcium fluorescence, EC20 TRH enhancement; AID 493056; enhancement, % at 2 µM; in the data active = enhancement above about 30%; note: 0% is about no effect
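Enhancer read-out: after compound pinning and an initial kinetic agonist-mode read, an EC20 of TRH (10 nM final) was injected and fluo-8 calcium signal (Ex 480/Em 530) followed at 1 s/cycle for 100 cycles in TRHR-expressing cells.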
An asterisk follows results filed as active; . = no result given; ! = not confirmed by another sample. Cut-off read from the data, not from the text of the source, unless noted: active = activation above about 30%; inactive = the rest.

SMILES	D1 ag	D1 PAM	TRHR ag	D1 antagonist	TRHR PAM
CC(NC(=O)Nc1ccc([N+](=O)[O-])cc1)C(c1ccccc1)N1CCOCC1 (configuration not stated)	173*	-1	-1	167	2
O=C1CC(c2ccco2)Cc2nc(NCC3CCCO3)ncc21 (configuration not stated)	0	-3	0	-32*	2
CC1CC(C)CN(c2ccc([N+](=O)[O-])nc2)C1 (configuration not stated)	0	0	-1	-9	2
Cc1ccccc1OCC(=O)N(Cc1ccc(C(C)C)cc1)C1CCS(=O)(=O)C1 (configuration not stated)	2	2	1	18	7
COc1ccc(NC(=O)c2cc(S(=O)(=O)N3CCc4ccccc43)cn2C)cc1	0	1	0	10	3
Cc1ccc(C)c(NC(=O)CN(C)S(=O)(=O)c2cccc3cccnc23)c1	4	0	0	8	32*!
CCc1ccc(-n2nc(C)c3c(C)cc(=O)n(CC(=O)NCc4ccc(C)cc4)c32)cc1	1	-4	1	0	3
CC(C)CCNC(=O)CN1C(=O)COc2ccc(S(=O)(=O)N3CCOCC3)cc21	0	-7	0	-47*	-16
CCc1c(C)sc(NC(=O)c2cc(C3CC3)on2)c1C#N	0	-3	1	-37*	5
COCCN1CCc2nc(SCC(=O)Nc3ccc(C)c(Cl)c3)[nH]c(=O)c2C1	0	0	1	5	4
Cc1ccc(C(=O)NC2CC3CCCC(C2)N3Cc2ccccc2)cc1 (configuration not stated)	-1	-9	-1	-84*	10
CCCCc1nc(SCc2ccc([N+](=O)[O-])cc2)n[nH]1	1	-1	0	-30*	-3
CC(C)c1cnc2c(c1SCC(=O)Nc1ccc(C(N)=O)cc1)c(=O)n(C)c(=O)n2C	-1	1	0	4	-1
CNCc1ccccc1Sc1ccc(OC)cc1	9	-1	0	8	9
COc1ccc(N2CCN(C(c3ccccc3)c3sc4nc(-c5ccco5)nn4c3O)CC2)cc1 (configuration not stated)	-3	-1	-1	.	3
CCOC(=O)c1cc(-c2ccc(F)cc2)n(CCC(=O)Nc2nc3ccc(OC)cc3s2)c1C	2	-3	0	9	7
O=C(CN1C(=O)C(=O)c2ccccc21)c1ccccc1	-1	0	-1	1	3
CCOC(=O)c1nnn(-c2nonc2N)c1-c1ccccc1	9	-5	-1	-44*	-5
CCOC(=O)c1c(C)[nH]c(C(=O)CN2C(=O)NC(C)(c3ccc(C)cc3)C2=O)c1C (configuration not stated)	54*	0	4	1	12
Cc1c(C(=O)NC(C)c2ccccc2)sc2ncnc(N(C)C3CCCCC3)c12 (configuration not stated)	3	-2	0	-9	2
N#CC(C#N)=C1C=C2C=C(N3CCCCCC3)CCC2CC1 (configuration not stated)	383*	-16	205*	-68*	-15
CC(=O)Nc1ccc2nc(SCCOc3ccccc3)sc2c1	1	-2	0	-8	4
Cc1nn(CC(=O)N2CCCCC2)c(=O)c2cc3occc3n12	3	1	0	-2	-3
CC(=O)Nc1cc[n+](CC(=O)c2ccc(Cl)cc2)cc1	2	1	1	-33*	1
COc1ccc(-c2ccc(C3C(C#N)=C(N)Oc4n[nH]c(C)c43)o2)cc1 (configuration not stated)	32*	-7	9	-33*	-4
SMILES	D1 ag	D1 PAM	TRHR ag	D1 antagonist	TRHR PAM
CC/C(=N/Nc1cccc(Cl)c1)c1cnnc(SC)n1	1	-10	1	-37*	7
COc1ccc(C2(C)NC(=O)N(CC3CCCCC3)C2=O)cc1 (configuration not stated)	12	-5	0	-52*	-5
O=C(NNC(=O)C1CC2CCC1C2)c1sc2ccccc2c1Cl (configuration not stated)	3	-5	-1	-34*	-6
CCN(C#N)c1nc(NC(C)C)nc(NC(C)(C)C)n1	51*	0	2	27	16
COc1ccc(Cl)cc1NC(=O)N1CCC2(CC1)Oc1ccccc1C(=O)N2Cc1ccc(F)cc1	-1	-1	-1	-1	2
COc1cccc(OCc2nc3ccccc3n2Cc2ccccc2C)c1	40*	0	5	-11	-9
COc1ccc2nc(-c3ccccc3)cc(C(=O)OCC(=O)N3CC(C)OC(C)C3)c2c1 (configuration not stated)	1	1	4	-7	41*
COc1ccc(Cn2c(SCc3ccc(C(=O)NCc4cccs4)cc3)nc3ccncc32)cc1	19	-1	0	-5	2
NNC(=O)c1ccc(N2CCc3ccccc32)c([N+](=O)[O-])c1	1	-2	0	-33*	-4
Cc1nnc(SCc2cc(=O)n3c(C)cccc3n2)s1	0	4	0	-28	13
Cc1cccc(NC(=O)C2CCN(c3nnc(C)c4c(C)n(-c5ccccc5)nc34)CC2)c1C	1	-1	0	2	-1
COc1ccc(C(=O)c2sc3nc(C)cc(-c4cccs4)c3c2N)cc1OC	82*	0	21	31	-12
O=C(c1cc2ccc3cccnc3c2[nH]1)N1CCN(c2ccccc2)CC1	0	1	-1	-5	-3
Cc1ccc(S(=O)(=O)/N=C2/NC(=O)/C(=C\c3cc(Br)cc(Br)c3O)S2)cc1	276*	11	118*	-52*	6
COc1cc(C(=O)NC2CC(=O)N(c3cccc(F)c3)C2)cc(OC)c1OC (configuration not stated)	1	-1	0	.	13
Cc1cccc(CCNC(=O)c2ccc(CSCc3cccc(Cl)c3)o2)c1	-1	-1	-1	1	4
CCN(CC)S(=O)(=O)c1ccc2c(c1)N(CC(=O)Nc1cccc(C#N)c1)C(=O)CO2	1	-3	-1	-2	-2
COCCn1c(-c2ccccc2)c(C)n2c3c(=O)n(C)c(=O)n(C)c3nc12	-1	-4	-2	4	1
Cc1nc2nc(NCc3ccccc3Cl)[nH]n2c(=O)c1Cc1ccccc1	1	0	0	7	-6
CN(CC(=O)Nc1ccc(F)cc1F)S(=O)(=O)c1cccc2nsnc12	-1	2	-1	-13	-1
CN(C1CCCCC1)S(=O)(=O)c1ccc2c(c1)c(=O)c(C(=O)NCc1ccccc1Cl)cn2C	2	0	0	12	-4
O=C(O)c1nnn(-c2ccc([N+](=O)[O-])cc2)c1-c1ccccc1	0	-4	0	-42*	0
